158 variants from a collection of fitness landscapes (doi:10.1126/science.1257360) can be followed below.

The full ranking holds about 140,000 sequences; the median of “enrichment ratio after two sorts for PhoP signalling” is about 0, and the highest 2% start at about 11. The sample holds the highest values, similar sequences and a random draw of the others, so the mix is not that of the screen. Some results are limits rather than exact numbers.

B1: PhoQ; a variant is named by its letters at X, in order, P23837 (parent)
chain: MKKLLRLFFPLSLRVRFLLATAAVVLVLSLAYGMVALIGYSVSFDKTTFRLLRGESNLFYTLAKWENNKLHVELPENIDKQSPTMTLIYDENGQLLWAQRDVPWLMKMIQPDWLKSNGFHEIEADVNDTSLLLSGDHSIQQQLQEVREDDDDAEMTHSVAVNVYPATSRMPKLTIVVVDTIPVELKSSYMVWSWFIYVLSANLLLVIPLLWVAAWWSLRPIEALAKEVRELEEHNRELLNPATTRELTSLVRNLNRLLKSERERYDKYRTTLTDLTHSLKTPLXXLQXXLRSLRSEKMSVSDAEPVMLEQISRISQQIGYYLHRASMRGGTLLSRELHPVAPLLDNLTSALNKVYQRKGVNISLDISPEISFVGEQNDFVEVMGNVLDNACKYCLEFVEISARQTDEHLYIVVEDDGPGIPLSKREVIFDRGQRVDTLRPGQGVGLAVAREITEQYEGKIVAGESMLGGARMEVIFGRQHSAPKDE

This experiment covers variants of B1. The experiment is described as follows: enrichment ratio after two sorts for PhoP signalling (ratio (wild type AVST 3.29)); higher = more functional. The following applies: with PhoP (E. coli).
In the case of TRMY, the enrichment ratio was found to be 0.856.
For the variant TEAG, the enrichment ratio worked out at 19.7.
As to TEMI, the enrichment ratio was determined as 51.6.
With TEMY the figure was 12.3.
With MEAG the figure was not above 0.25; with LRMY, not above 0.25; with NEAG, 2.93.
As for TEMT, the enrichment ratio stood at 7.24.
Turning to KRMA, the enrichment ratio was not above 0.25.
With TEMA the figure was 38.6; with TEMF, 5.53; with SRMA, not above 0.25.
To KIPV belongs not above 0.25; to QTVW, not above 0.25; to FSFP, not above 0.25.
For the variant AQFM, the enrichment ratio worked out at 12.2.
Turning to AQCS, the enrichment ratio came out at 11.1.
With AQCA the figure was 32.5.
To AQCI belongs 8.62.
With EQCQ the figure was not above 0.25.
For the variant AQGR, the enrichment ratio is not above 0.25.
For AKFM, the enrichment ratio amounted to 0.887.
With AQCQ the figure was 31.6.
As to AQGD, the enrichment ratio was not above 0.25.
Take AQQP: the enrichment ratio is not above 0.25.
To AIFM belongs not above 0.25.
With AQGM the figure was 13.3; with NSDI, not above 0.25.
With SHDW the figure was not above 0.25; with PPSE, not above 0.25.
Take GEHW: the enrichment ratio is not above 0.25.
In the case of SDNF, the enrichment ratio was not above 0.25.
With WLKM the figure was not above 0.25; with FCKF, not above 0.25; with MLLR, not above 0.25.
Regarding FQAN, the enrichment ratio is not above 0.25.
With ILQV the figure was not above 0.25; with ELVF, not above 0.25; with YMHL, not above 0.25.
To ENAI belongs not above 0.25.
To AQCK belongs 29.5; to AQRM, not above 0.25.
Take AQWM: the enrichment ratio was not above 0.25.
As for EQPV, the enrichment ratio was not above 0.25.
NEVC: the enrichment ratio is not above 0.25.
To GELL belongs 12.9.
To APLL belongs not above 0.25; to GEEL, not above 0.25.
In the case of SRLL, the enrichment ratio came to 10.3.
To SPLL belongs not above 0.25; to TGLL, 12.6.
As to SNLL, the enrichment ratio was determined as 18.5.
With CFLL the figure was not above 0.25.
Consider ANLL, for which the enrichment ratio was 13.4.
Take ALLL: the enrichment ratio was determined as 8.77.
With GEGL the figure was not above 0.25.
With NGLL, the enrichment ratio is 3.87.
Regarding FYWW, the enrichment ratio was not above 0.25.
With TYKE the figure was not above 0.25.
For SNRC, the enrichment ratio is not above 0.25.
With GTRN, the enrichment ratio is not above 0.25.
With HRVR the figure was not above 0.25.
On to LSWW, for which the enrichment ratio is not above 0.25.
With ACNW the figure was not above 0.25.
Take QYTV: the enrichment ratio is not above 0.25.
With PYEY the figure was not above 0.25; with MGMC, 5.27.
With FDLL the figure was not above 0.25; with FGNL, not above 0.25.
Regarding SGLL, the enrichment ratio came to 19.8.
With THLL the figure was 14; with KDLL, not above 0.25.
In the case of TILL, the enrichment ratio turned out to be 0.421.
To TDLL belongs 11.8.
To NHLL belongs not above 0.25; to QGLL, 10.4.
To YHLL belongs not above 0.25; to FGLL, 12.6; to IMDM, not above 0.25.
Consider IQAN, for which the enrichment ratio is not above 0.25.
With PYDA the figure was not above 0.25; with PKEG, not above 0.25.
With VQIN the figure was not above 0.25.
For the variant QPDT, the enrichment ratio is not above 0.25.
LCFE: the enrichment ratio was not above 0.25.
With CCPF the figure was not above 0.25; with HHCS, not above 0.25; with ITLL, 7.22.
SMLL: the enrichment ratio stood at 11.2.
To MVLL belongs 7.33; to CTLL, 0.613; to SMLA, 6.54.
With SELL the figure was 16.3.
Regarding SMLS, the enrichment ratio came to 6.78.
With TTLL the figure was 17.7; with GLLL, 11.7.
For GLLA, the enrichment ratio is not above 0.25.
As for QELL, the enrichment ratio was not above 0.25.
With HWCD, the enrichment ratio stood at 2.96.
To RPRI belongs not above 0.25.
To VRDD belongs not above 0.25; to KIGV, not above 0.25; to THDR, not above 0.25.
On to AYVL, for which the enrichment ratio was not above 0.25.
Take MAPF: the enrichment ratio was not above 0.25.
Regarding SDCN, the enrichment ratio was 4.78.
As for WMRH, the enrichment ratio was not above 0.25.
To DNPC belongs not above 0.25; to MCLL, 8.32; to GYLL, not above 0.25.
Consider MNLL, for which the enrichment ratio is 12.4.
As for RGLL, the enrichment ratio was not above 0.25.
As for SQLL, the enrichment ratio was 12.5.
With AGLL the figure was 14.6.
With GGLL the figure was 12.7; with KYLL, not above 0.25.
With TNLL the figure was 4.87; with DPLL, not above 0.25.
As for QKGI, the enrichment ratio is not above 0.25.
With VHAG, the enrichment ratio was not above 0.25.
With IAYV the figure was not above 0.25; with FDHC, not above 0.25; with EIDC, not above 0.25.
With SSGH, the enrichment ratio turned out to be 7.6.
For QDTV, the enrichment ratio was not above 0.25.
As for ILKM, the enrichment ratio is not above 0.25.
Turning to SLLL, the enrichment ratio turned out to be 5.02.
Regarding MGRL, the enrichment ratio is not above 0.25.
For VYLL, the enrichment ratio was not above 0.25.
With SALL the figure was 18.6.
With SFLL the figure was 3.56; with VTLL, 17.8; with STLL, 16.4.
For the variant MGLL, the enrichment ratio was 14.3.
With MGGL the figure was 4.99; with IILL, 1.2.
For VTLA, the enrichment ratio was 5.19.
On to KQLL, for which the enrichment ratio was not above 0.25.
With PQRH, the enrichment ratio was not above 0.25.
With LTHP the figure was not above 0.25.
For TKSQ, the enrichment ratio worked out at 2.92.
To HTAI belongs not above 0.25; to KTTI, not above 0.25; to LGSF, not above 0.25.
To YVWK belongs not above 0.25.
Consider IDNN, for which the enrichment ratio was not above 0.25.
With YYLL the figure was not above 0.25; with ADLL, 9.99.
Take ATLL: the enrichment ratio is 20.5.
Consider GSLL, for which the enrichment ratio was 14.1.
With IQLL the figure was 0.329; with TPLL, not above 0.25; with GSRL, not above 0.25.
To TQLL belongs 18.9; to EQLL, not above 0.25.
For the variant AHLL, the enrichment ratio stood at 9.28.
With FTLL the figure was 11.6; with YTLL, 9.09.
